# Results from PMC4336329 (PLoS ONE, 2015).
# Out of some 310,000 compounds screened, about 14,000 (4.5%) showed an effect of 50% or more. The effect is printed as a negative number. This is one part of a sample in which strong results are shown more often than they occur.
# Target: human ether-à-go-go-related gene (hERG) potassium channel (human, UniProt Q12809)
# Assay: primary screen, population patch clamp on CHO cells stably expressing hERG; higher = less effect of the substance
# 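Note: peak tail current of the secondary pulse compared with the same well before compound.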
# Sequence of human ether-à-go-go-related gene (hERG) potassium channel (Q12809 whole entry, looked up): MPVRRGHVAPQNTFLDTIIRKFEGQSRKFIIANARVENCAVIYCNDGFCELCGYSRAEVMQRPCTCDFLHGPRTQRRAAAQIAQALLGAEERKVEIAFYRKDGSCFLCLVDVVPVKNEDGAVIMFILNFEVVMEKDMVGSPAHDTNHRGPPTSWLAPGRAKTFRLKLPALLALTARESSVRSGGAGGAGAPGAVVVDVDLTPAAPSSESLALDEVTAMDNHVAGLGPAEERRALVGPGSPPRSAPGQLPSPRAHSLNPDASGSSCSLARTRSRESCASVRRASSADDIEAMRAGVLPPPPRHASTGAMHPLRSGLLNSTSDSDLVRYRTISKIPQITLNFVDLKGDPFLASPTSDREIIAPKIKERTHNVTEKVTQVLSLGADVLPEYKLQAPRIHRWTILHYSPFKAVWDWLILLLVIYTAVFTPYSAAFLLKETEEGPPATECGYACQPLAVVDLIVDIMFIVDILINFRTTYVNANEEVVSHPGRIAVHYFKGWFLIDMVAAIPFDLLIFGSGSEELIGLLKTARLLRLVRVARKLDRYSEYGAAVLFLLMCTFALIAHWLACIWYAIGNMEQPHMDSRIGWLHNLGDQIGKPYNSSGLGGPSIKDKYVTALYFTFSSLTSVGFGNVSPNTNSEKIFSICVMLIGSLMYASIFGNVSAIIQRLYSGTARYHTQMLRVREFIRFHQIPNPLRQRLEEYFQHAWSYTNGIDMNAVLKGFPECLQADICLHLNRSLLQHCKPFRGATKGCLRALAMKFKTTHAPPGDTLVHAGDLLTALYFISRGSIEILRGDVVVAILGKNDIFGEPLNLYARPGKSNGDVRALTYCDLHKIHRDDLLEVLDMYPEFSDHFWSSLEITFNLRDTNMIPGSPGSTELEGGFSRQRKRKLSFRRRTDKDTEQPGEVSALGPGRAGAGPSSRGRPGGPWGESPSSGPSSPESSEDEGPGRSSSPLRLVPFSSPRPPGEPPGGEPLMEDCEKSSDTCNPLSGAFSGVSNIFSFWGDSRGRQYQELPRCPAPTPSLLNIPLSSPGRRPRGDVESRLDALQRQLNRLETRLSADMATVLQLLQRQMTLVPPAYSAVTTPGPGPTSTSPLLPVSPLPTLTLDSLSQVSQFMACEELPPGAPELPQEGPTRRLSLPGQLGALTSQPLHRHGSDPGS
row,SMILES,"hERG current change (%, negative = inhibition) at 10uM"
1,O=C(c1cn(Cc2ccccc2)c2ccccc12)C1CC1,7.67%
2,COc1cc(C(=O)Nc2ccc3nc4n(c(=O)c3c2)CCCCC4)cc(OC)c1OC,-67.7%
3,COc1ccc(C(=O)CSc2nnc(CNc3ccc(C)cc3C)n2Cc2ccco2)cc1,6.88%
4,O=C(c1ccco1)N1CCN(c2ncnc3c(-c4ccc(Cl)cc4)nsc23)CC1,4.82%
5,O=C(Cn1nc(-c2nn(CC(=O)c3ccccc3)c3[n+]2CCCCC3)[n+]2c1CCCCC2)c1ccccc1.[Br-],12.8%
6,CCOc1nc(-c2ccccc2O)nc2ccccc12,2.42%
7,COc1ccc(N2CCN(C(=O)c3ccccc3F)CC2)c([N+](=O)[O-])c1,-51.3%
8,CCCc1cc(=O)n2[nH]c(CCc3ccccc3)nc2n1,14.1%
9,O=C(Nc1nc2ccccc2n1CCN1CCOCC1)c1ccc(Cl)cc1,1.72%
10,O=C(Nc1cccnc1)c1cccc(-c2cc3ccccc3oc2=O)c1,14.5%
11,CCOC(=O)C1CCCN(C(=O)c2cc(Nc3ccc(OC)c(OC)c3)nc3ccccc23)C1 (centres unmarked),-14.9%
12,CCOC(=O)N1CCN(S(=O)(=O)c2ccc3c(c2)oc(=O)n3C)CC1,-0.295%
13,CC(=O)n1cc([C@@H]2C=C(C(=O)N3CCN(C)CC3)O[C@H](OCc3ccc(CO)cc3)C2)c2ccccc21,-41.7%
14,Cc1ccc([N+](=O)[O-])cc1Nc1nc(N2CCOCC2)nc(N2CCOCC2)n1,-13.5%
15,CC(C)C(=O)N1CCN(c2ccccc2NC(=O)c2cc([N+](=O)[O-])ccc2N2CCOCC2)CC1,-67.2%
16,CCOC(=O)c1sc(Nc2ccc(Br)cc2)nc1C,13.7%
17,O=C(Nc1ccc2c(c1)OCCO2)C1CCN(C(=O)c2ccc(Cl)cc2)CC1,-12.5%
18,CCCCCc1ccc(OCCCC[n+]2ccc(C)cc2)c(CCCCC)c1.[Cl-],-77%
19,O=C(NCCCNC(=O)c1cnccn1)c1ccc(Cl)c(Cl)c1,-15.6%
20,O=[N+]([O-])c1cccc(S(=O)(=O)NCc2ccncc2)c1,19.4%
21,COc1ccc(C(=O)COC(=O)CN2C(=O)NC(C)(C)C2=O)cc1OC,-1.87%
22,COc1ccc(CNC(=O)CN(Cc2ccc(Cl)cc2)S(C)(=O)=O)cc1,-45.4%
23,O=c1c2ccccc2n(Cc2ccc(Cl)cc2)c(=O)n1Cc1ccco1,4.77%
24,Cc1nc2c(Br)c3nc(C(F)(F)F)[nH]c3c(Br)c2[nH]1,-4.86%
25,CCc1ccc(NC(=O)C2CCN(S(=O)(=O)c3cnc[nH]3)CC2)cc1,9.27%
26,CCOc1[nH]n(-c2ccccc2)c(=O)c1C=NCc1cccnc1,-48.8%
27,O=C(c1ccco1)N1CCN(c2ncnc3scc(-c4ccccc4)c23)CC1,-64.5%

row,SMILES,"hERG current change (%, negative = inhibition) at 10uM"
1,COc1ccc(/C=C(/NC(=O)c2ccccc2)C(=O)N2CCCC2)cc1,2.89%
2,O=C(COc1ccc([N+](=O)[O-])cc1)N(Cc1cccs1)C1CCS(=O)(=O)C1 (centres unmarked),-52.3%
3,Cc1ccc(Nc2ncccc2C(N)=O)cc1,19.5%
4,Cn1c(O)c(C=Nc2ccccc2Sc2ccccc2)c(=O)n(C)c1=O,16.4%
5,Cc1ccn2c(NC(=O)c3ccco3)c(-c3ccccc3)nc2c1,-23.7%
6,c1ccc(C2c3[nH]c4ccccc4c3CCN2Cc2cccn2-c2ccccn2)nc1 (centres unmarked),-70.5%
7,CC(C)CN1CCN(Cc2ccccc2C(F)(F)F)CC1CCO (centres unmarked),4.5%
8,Cc1noc(C)c1COC(=O)COc1ccc(C#N)cc1,2.8%
9,CC(=O)N1CCN(C(=O)COc2ccc(N(C)S(=O)(=O)c3cccs3)cc2)CC1,-14.7%
10,COc1ccc(NC(=O)C2CCCO2)cc1 (centres unmarked),-0.956%
11,OCC1(CCOc2ccccc2)CCN(Cc2ccccc2C(F)(F)F)CC1,-34.2%
12,CCOc1ccccc1OCCCC(=O)NNC(=O)c1nn(C)c(=O)c2ccccc12,-20.3%
13,CC(C)OC(=O)Cn1nnc(-c2ccccc2)n1,0.0206%
14,Cc1cc(NC(=O)Nc2ccc(Cl)cc2)n(C(C)(C)C)n1,17.7%
15,O=C(CCNS(=O)(=O)c1cccc2nsnc12)NCCc1ccccc1,-4.18%
16,O=c1cc[nH]c2c1ccc1cccnc12,21.5%
17,CCc1ccc(CN(C)C(=O)C2CCC(=O)N(Cc3ccccn3)C2)cc1 (centres unmarked),-1.48%
18,O=C(c1ccc(F)cc1)C1CCN(Cc2cn[nH]c2-c2ccccc2)CC1,-78.8%
19,O=C(Cc1ccc(Cl)cc1)Nc1cccc(S(=O)(=O)Nc2ccccc2F)c1,11.9%
20,O=C(O)C(=O)O.c1ccc(COc2ccc(OCCCN3CCCC3)cc2)cc1,-73.8%
21,COc1cccc(CN(C)CC2CCCN(CCc3ccc(Cl)cc3)C2)c1OC (centres unmarked),-74.5%
22,CN1CCN(c2nc(-c3ccc(Br)cc3)nnc2-c2ccccc2)CC1,-63.5%
23,COc1cc(NC(=O)c2ccc(C)cc2)ccc1NC(=O)c1cc2ccccc2o1,15.2%
24,COc1cc(OC)cc(C(=O)OCC(=O)c2cc(C)n(CC3CCCO3)c2C)c1 (centres unmarked),-39%
25,O=C(C1CCN(c2nnc(-n3cccc3)s2)CC1)N1CCOCC1,-13.9%
26,CCN(Cc1ccncc1)C(=O)c1ccco1,-73.5%
